{"source": "PubChem BioAssay (NCATS)", "note": "Activity calls are given as the source filed them. No rule for the calls is given here. Potency is read from the fitted curve at half-maximal effect.", "data": [{"tested_on": "HIV-1 nucleocapsid protein NCp7 (binding to TG oligonucleotide)", "assay": "HIV Nucleocapsid (AID 346);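 also: potency is for inhibitors that block NC binding and lower polarization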", "conditions": "HIV-1 NC / fluorescein-TGTGTGTG probe, fluorescence polarization", "procedure,_shortened": "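NCp7 100 nM + fluorescein TG4xF 10 nM; Hepes pH 7.5/250mM NaCl/1uM ZnCl2/0.004% PEG 20000; 1 hr RT; FP, 45 s exposure; oligo-only wells as negative control.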", "values": [{"smiles": "COc1cccc(-c2cncnc2NCc2ccccc2OC)c1", "Potency": "> 20 µM (inactive)"}, {"smiles": "O=S(=O)(c1ccccc1)N1CCC2(CCN(c3ncccn3)CC2)CC1", "Potency": "> 20 µM (inactive)"}, {"smiles": "Cc1ccccc1-c1ccc2ncnc(N3CCOCC3)c2c1", "Potency": "> 20 µM (inactive)"}, {"smiles": "COc1cccc(Nc2ncc3nc(-c4cc(F)cc(F)c4)c(=O)n(C4CC4)c3n2)c1", "Potency": "> 4 µM (inactive)"}, {"smiles": "Cn1cccc1C(=O)N1CCC2(CCCN(C(c3ccccc3)c3ccccc3)C2)CC1", "Potency": "> 20 µM (inactive)"}, {"smiles": "CN1CCN(c2ncc3ncc(=O)n(CCC#N)c3n2)CC1", "Potency": "> 20 µM (inactive)"}, {"smiles": "O=c1c(-c2ccc(F)cc2)nc2cncnc2n1C1CC1", "Potency": "> 20 µM (inactive)"}, {"smiles": "CN(C)c1ncc2nc(-c3ccccc3)c(=O)n(C[C@H]3CCCO3)c2n1", "Potency": "> 20 µM (inactive)"}, {"smiles": "FC(F)(F)c1ccccc1-c1cc(NCc2cccs2)ncn1", "Potency": "> 20 µM (inactive)"}, {"smiles": "Cc1ccccc1-c1nccc(NCCN2CCOCC2)n1", "Potency": "> 20 µM (inactive)"}, {"smiles": "CN1CCC2(CC1)CCN(S(=O)(=O)c1ccccc1)CC2", "Potency": "> 20 µM (inactive)"}, {"smiles": "COCCn1c(=O)c(-c2ccc(F)cc2)nc2cnc(N(C)C)nc21", "Potency": "> 20 µM (inactive)"}, {"smiles": "O=c1c(-c2ccc(F)cc2)nc2cnc(Oc3cccc(Cl)c3)nc2n1C1CC1", "Potency": "> 20 µM (inactive)"}, {"smiles": "Cn1cccc1C(=O)N1CCC[C@@]2(CCN(c3ccccn3)C2)C1", "Potency": "> 20 µM (inactive)"}, {"smiles": "O=C(c1csnn1)N1CCC2(CCCN(Cc3ccccc3)C2)CC1", "Potency": "> 20 µM (inactive)"}, {"smiles": "CN1CCC2(CC1)CCN(C(=O)c1cccc(F)c1)CC2", "Potency": "> 20 µM (inactive)"}]}]}
